# PubChem BioAssay
# The source made the active and inactive calls.
# Legend:
# [1] = system: Plasmodium falciparum Sir2 (PF13_0152, Sir2A); assay: pfSir2 binders on small-molecule microarrays, primary screen, biochemical, small-molecule microarray, 635 nm fluorescence (AID 1098); conditions: small-molecule microarray binding, fluorescence 635 nm; higher = more signal;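 note: score merges spot fluorescence intensity with its signal-to-noise ratio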
# [2] = small-molecule microarray binders of probe aDKK1, primary screen, biochemical, biotinylated probe, 635/667 nm fluorescence (AID 1099); conditions: higher = more signal;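 note: score merges 667nm spot fluorescence with signal to noise across triplicate slides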
# [3] = small-molecule microarray binders of probe aCHRDL2, primary screen, biochemical, biotinylated probe, 635/667 nm fluorescence (AID 1100); conditions: higher = more signal
# [4] = splicing luciferase reporter signal modulators, primary screen, spliceosome inhibition project, cell-based, HEK293, splice +/- reporter (AID 1101); conditions: luminescence, 24 h, higher = more signal, called active from +8 up or from −8 down;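 note: HEK293 cells carrying a splicing-competent luciferase reporter gene; test concentration not given here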
# [5] = biological target: Fibroblast growth factor 10 (Homo sapiens) (UniProt O15520); assay: FGF10 binders on small-molecule microarrays, primary screen, biochemical, small-molecule microarray, 635 nm fluorescence (AID 1102); conditions: FGF10 binding, fluorescence 635 nm, higher = more signal
# Fibroblast growth factor 10 (Homo sapiens), sequence (O15520 whole entry, looked up): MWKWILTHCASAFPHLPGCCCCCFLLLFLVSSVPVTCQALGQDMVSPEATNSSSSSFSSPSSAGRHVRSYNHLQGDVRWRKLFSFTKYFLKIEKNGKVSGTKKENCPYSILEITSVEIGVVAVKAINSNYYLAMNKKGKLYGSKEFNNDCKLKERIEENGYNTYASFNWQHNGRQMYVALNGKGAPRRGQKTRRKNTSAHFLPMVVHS
# [6] = system: glycogen synthase kinase-3 (GSK3A per assay name; protocol says GSK3B); assay: GSK3 binders on small-molecule microarrays, primary screen, biochemical, small-molecule microarray, 635 nm fluorescence, GSK3A (AID 1103); conditions: small-molecule microarray binding, fluorescence 635 nm; higher = more signal; note: the record names both GSK3A and GSK3B
# [7] = biological target: Epidermal growth factor receptor (Homo sapiens) (UniProt P00533); assay: EGFR binders on small-molecule microarrays, primary screen, biochemical, small-molecule microarray, 635 nm fluorescence (AID 1104); conditions: EGFR binding, higher = more signal;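 note: score merges 667 nm emission intensity with spot signal to noise over triplicate slides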
# Epidermal growth factor receptor (Homo sapiens), sequence (P00533 whole entry, looked up): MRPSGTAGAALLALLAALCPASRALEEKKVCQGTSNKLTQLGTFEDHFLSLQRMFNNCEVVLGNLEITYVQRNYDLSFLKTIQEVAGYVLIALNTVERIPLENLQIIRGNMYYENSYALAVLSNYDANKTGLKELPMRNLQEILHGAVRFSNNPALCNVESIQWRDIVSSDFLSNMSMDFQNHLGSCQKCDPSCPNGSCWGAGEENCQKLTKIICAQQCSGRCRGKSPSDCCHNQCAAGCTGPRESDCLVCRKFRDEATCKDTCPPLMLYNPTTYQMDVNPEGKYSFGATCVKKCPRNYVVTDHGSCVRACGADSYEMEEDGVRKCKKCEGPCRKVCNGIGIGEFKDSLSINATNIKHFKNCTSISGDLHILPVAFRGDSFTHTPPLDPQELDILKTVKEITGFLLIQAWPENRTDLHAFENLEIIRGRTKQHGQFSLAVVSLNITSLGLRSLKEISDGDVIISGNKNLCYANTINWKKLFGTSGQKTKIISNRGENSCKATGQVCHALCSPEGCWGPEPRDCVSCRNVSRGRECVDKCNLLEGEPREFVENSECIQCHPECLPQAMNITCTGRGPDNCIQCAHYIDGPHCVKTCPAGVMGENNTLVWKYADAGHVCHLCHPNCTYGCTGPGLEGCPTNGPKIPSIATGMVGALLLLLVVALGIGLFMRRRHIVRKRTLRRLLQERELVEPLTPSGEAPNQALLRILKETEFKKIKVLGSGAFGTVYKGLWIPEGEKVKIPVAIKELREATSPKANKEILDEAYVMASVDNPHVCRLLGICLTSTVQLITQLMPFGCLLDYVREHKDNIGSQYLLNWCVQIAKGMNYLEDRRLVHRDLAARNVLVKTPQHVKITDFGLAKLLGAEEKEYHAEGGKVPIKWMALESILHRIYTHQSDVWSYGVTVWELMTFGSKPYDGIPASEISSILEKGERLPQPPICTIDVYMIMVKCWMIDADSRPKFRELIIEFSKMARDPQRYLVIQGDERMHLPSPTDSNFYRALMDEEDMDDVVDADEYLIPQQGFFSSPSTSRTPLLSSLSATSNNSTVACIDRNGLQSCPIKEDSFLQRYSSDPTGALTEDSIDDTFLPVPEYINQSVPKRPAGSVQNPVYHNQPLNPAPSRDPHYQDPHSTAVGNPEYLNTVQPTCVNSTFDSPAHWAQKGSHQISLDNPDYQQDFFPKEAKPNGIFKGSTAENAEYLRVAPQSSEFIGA
# [8] = biological target: Follistatin-related protein 3 (Homo sapiens) (UniProt O95633); assay: FSTL3 binders on small-molecule microarrays, primary screen, biochemical, small-molecule microarray, 635 nm fluorescence (AID 1105); conditions: FSTL3 binding, higher = more signal;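 note: score merges emission near 667 nm and signal to noise per printed spot across three slides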
# Follistatin-related protein 3 (Homo sapiens), sequence (O95633 whole entry, looked up): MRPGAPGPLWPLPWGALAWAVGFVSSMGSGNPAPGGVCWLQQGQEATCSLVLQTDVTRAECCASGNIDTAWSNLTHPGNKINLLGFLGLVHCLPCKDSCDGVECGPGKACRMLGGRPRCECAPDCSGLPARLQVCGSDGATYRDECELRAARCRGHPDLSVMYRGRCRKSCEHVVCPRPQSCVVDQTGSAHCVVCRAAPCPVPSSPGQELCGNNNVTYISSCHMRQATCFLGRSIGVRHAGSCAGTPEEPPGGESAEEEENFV
# [9] = biological target: Dickkopf-related protein 1 (Homo sapiens) (UniProt O94907); assay: DKK1 binders on small-molecule microarrays, primary screen, biochemical, small-molecule microarray, 635 nm fluorescence scan (AID 1106); conditions: DKK1 binding, higher = more signal;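 note: score merges emission near 667 nm with signal to noise over three replicate slides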
# Dickkopf-related protein 1 (Homo sapiens), sequence (O94907 whole entry, looked up): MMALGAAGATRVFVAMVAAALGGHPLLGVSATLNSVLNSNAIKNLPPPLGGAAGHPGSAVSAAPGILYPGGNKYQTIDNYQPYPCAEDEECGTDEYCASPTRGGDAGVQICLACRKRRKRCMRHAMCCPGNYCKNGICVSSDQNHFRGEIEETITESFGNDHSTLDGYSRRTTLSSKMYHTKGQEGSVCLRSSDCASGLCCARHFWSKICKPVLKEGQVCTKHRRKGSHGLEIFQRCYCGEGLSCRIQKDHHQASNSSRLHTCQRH
# [10] = system: Inhibin beta A chain (activin A); assay: INHBA (activin A) binders on microarrays, primary screen, biochemical, small-molecule microarray, 635 nm fluorescence scan (AID 1107); conditions: small-molecule microarray binding, higher = more signal;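 note: mouse activin A protein probed at 4.33 µg/mL on printed slides; score merges bound-protein fluorescence near 667 nm with spot signal-to-noise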
# [11] = system: Human papillomavirus type 1a protein E7 (residues 44-93); assay: HPV1a E7 fragment binders on microarrays, primary screen, biochemical, small-molecule microarray, residues 44-93, 635 nm fluorescence (AID 1108); conditions: small-molecule microarray binding, fluorescence 635 nm; higher = more signal;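 note: E7 fragment applied at 1 µg/mL in TBST for 1 h at 4 C; score combines spot fluorescence with its signal to noise ratio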
# [12] = modulators of HCV replicon luciferase signal, primary screen, HCV replication inhibitor project, Huh7 cells, luciferase reporter (AID 1109); conditions: 48 h, higher = more signal;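 note: huh7 hepatoma cells harbouring a luciferase neomycin HCV replicon reporter; luciferase luminescence as measure of HCV replicon replication; test concentration not given here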
# [13] = biological target: Left-right determination factor 2 (Homo sapiens) (UniProt O00292); assay: LEFTY2 binders on small-molecule microarrays, primary screen, biochemical, small-molecule microarray, 635 nm fluorescence scan (AID 1110); conditions: LEFTY2 binding, higher = more signal
# Left-right determination factor 2 (Homo sapiens), sequence (O00292 whole entry, looked up): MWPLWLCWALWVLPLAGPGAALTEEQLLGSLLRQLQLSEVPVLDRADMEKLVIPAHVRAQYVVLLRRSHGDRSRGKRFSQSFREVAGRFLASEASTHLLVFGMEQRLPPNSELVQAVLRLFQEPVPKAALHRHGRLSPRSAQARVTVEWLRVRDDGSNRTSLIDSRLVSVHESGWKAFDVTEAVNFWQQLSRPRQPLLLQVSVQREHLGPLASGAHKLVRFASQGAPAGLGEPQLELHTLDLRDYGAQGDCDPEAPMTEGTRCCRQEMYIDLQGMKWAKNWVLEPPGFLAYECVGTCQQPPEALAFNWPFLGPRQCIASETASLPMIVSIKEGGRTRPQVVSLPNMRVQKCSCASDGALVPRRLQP
# [14] = biological target: Calmodulin-1 (Homo sapiens) (UniProt P0DP23); assay: CALM1 binders on microarrays, EGTA buffer, profiling panel, biochemical, small-molecule microarray, Cy5-labelled CALM1 (AID 1111); conditions: Cy5-CALM1 binding fluorescence, higher = more signal;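 note: labelled calmodulin applied in Tris saline Tween buffer holding calcium plus EGTA and DTT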
# [15] = biological target: Calmodulin-1 (Homo sapiens) (UniProt P0DP23); assay: calcium-bound CALM1 binders on microarrays, profiling panel, artefact control for SMM control-protein annotation, biochemical, small-molecule microarray, Cy5-labelled CALM1, plus calcium (AID 1112); conditions: Cy5-CALM1 binding fluorescence, higher = more signal;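 note: score merges spot fluorescence with signal to noise from triplicate slides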
# [16] = small-molecule microarray binders of probe aWnt5a, primary screen, biochemical, biotinylated probe, 635/667 nm fluorescence (AID 1113); conditions: higher = more signal;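 note: score merges 667 nm fluorescence intensity with signal-to-noise per printed feature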
# [17] = small-molecule microarray binders of probe aShh, primary screen, biochemical, biotinylated probe, 635/667 nm fluorescence (AID 1114); conditions: higher = more signal;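 note: probe is biotin-labelled aShh protein from a stem cell growth factor screen; measures binding of labelled protein to compounds printed on the slide; score merges feature fluorescence at 667 nm with signal-to-noise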
# [18] = small-molecule microarray binders of probe aNog, primary screen, biochemical, biotinylated probe, 635/667 nm fluorescence (AID 1115); conditions: higher = more signal;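 note: probe is biotinylated aNog protein used at 0.15 µg/mL for 1 h at 4 C; z-score combines 667 nm fluorescence of each spot with its signal to noise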
# [19] = biological target: Torsin-1A-interacting protein 1 (Homo sapiens) (UniProt Q5JTV8); assay: LAP1 binders from COS7 cell lysate, primary screen, small-molecule microarray, 635/667 nm fluorescence (AID 1116); conditions: COS7-hLAP1 lysate binding, 635 nm fluorescence, higher = more signal
# Torsin-1A-interacting protein 1 (Homo sapiens), sequence (Q5JTV8 whole entry, looked up): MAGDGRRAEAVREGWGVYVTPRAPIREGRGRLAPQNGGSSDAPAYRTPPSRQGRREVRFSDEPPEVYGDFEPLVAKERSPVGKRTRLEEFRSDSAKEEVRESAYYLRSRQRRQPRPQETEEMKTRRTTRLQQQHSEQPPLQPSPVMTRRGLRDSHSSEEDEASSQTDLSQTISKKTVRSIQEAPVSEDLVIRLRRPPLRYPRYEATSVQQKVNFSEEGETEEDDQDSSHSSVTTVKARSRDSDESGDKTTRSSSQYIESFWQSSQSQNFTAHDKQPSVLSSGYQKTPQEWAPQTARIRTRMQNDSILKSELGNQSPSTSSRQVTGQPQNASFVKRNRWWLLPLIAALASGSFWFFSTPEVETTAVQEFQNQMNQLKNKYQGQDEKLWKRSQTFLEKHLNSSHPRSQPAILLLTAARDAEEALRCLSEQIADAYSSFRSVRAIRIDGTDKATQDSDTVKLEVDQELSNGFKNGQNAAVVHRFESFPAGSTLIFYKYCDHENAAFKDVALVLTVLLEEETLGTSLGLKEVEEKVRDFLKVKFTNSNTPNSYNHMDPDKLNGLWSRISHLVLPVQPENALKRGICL
# [20] = biological target: Alpha-bungarotoxin (Bungarus multicinctus) (UniProt P60615); assay: alpha-bungarotoxin binders on microarray, profiling panel, artefact control for SMM control protein annotation, biochemical, small-molecule microarray, Alexa647 label, 635/667 nm fluorescence (AID 1117); conditions: alpha-BTX-A647 binding fluorescence, higher = more signal
# Alpha-bungarotoxin (Bungarus multicinctus), sequence (P60615 whole entry, looked up): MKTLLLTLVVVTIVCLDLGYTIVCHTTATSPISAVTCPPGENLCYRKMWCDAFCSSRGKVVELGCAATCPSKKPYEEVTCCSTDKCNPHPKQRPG
Compound,composite z-score [1],composite z-score [2],composite z-score [3],z-score [4],composite z-score [5],composite z-score [6],composite z-score [7],composite z-score [8],composite z-score [9],composite z-score [10],composite z-score [11],z-score [12],composite z-score [13],composite z-score [14],composite z-score [15],composite z-score [16],composite z-score [17],composite z-score [18],composite z-score [19],composite z-score [20]
CCOC(=O)C1=CC[C@@H](c2ccccc2)N(S(=O)(=O)c2ccc(C)cc2)[C@H]1c1ccc(CC)cc1,0.375,0.961,0.538,0.425 (inactive),0.393,1.17,0.221,0.395,-0.112,0.965,1.4,-1.8,0.353,1.21,0.511,-0.0384,-0.264,0.733,0.331,0.569
Cc1ccc(S[C@]2(C(=O)NCC(C)C)CC(=O)N(Cc3cc(C(F)(F)F)cc(C(F)(F)F)c3)[C@@H]2c2ccc(CO)cc2)cc1,0.889,0.209,0.736,0.585 (inactive),-0.417,-0.725,-1.25,-0.634,-0.326,0.96,-0.716,-0.297,-0.419,-0.909,-0.468,0.168,-0.153,-0.468,0.489,-0.0201
OB1C=CCC(CCc2ccccc2)O1 (stereo not given),1.57,-0.246,0.0796,-0.817 (inactive),-0.184,-0.428,0.0835,-0.544,-0.191,1.67,-1.86,1.1,-0.32,-0.961,-0.455,-0.263,-0.117,-0.39,0.363,-0.725
C=C(CCCC)/C(=C/C[C@H](OC(C)=O)c1ccccc1OCCO)c1cnc2ccccc2c1,0.593,-0.278,-0.114,1.81 (inactive),0.931,-0.0183,0.0674,0.747,0.277,1.52,0.984,-2.75,0.0641,-0.0602,-0.796,-0.0718,-0.0709,-0.327,0.469,0.887
COC(=O)[C@H](Cc1ccccc1)N[C@H](/C=C/C1CC1)[C@@H](O)Cc1ccccc1,-0.111,-0.351,0.327,-1.16 (inactive),-0.66,-1.22,-0.579,-0.244,-0.506,0.0419,-0.636,-1.02,-0.276,-0.595,-1.08,-0.237,0.14,-0.34,0.627,-0.696
O=C1OCCC=C[C@H]2OC34C=CCN(Cn5nnc6ccccc65)C(=O)[C@H]3N(CCO)C(=O)[C@@H]4C12 (stereo not given in full),1.34,0.362,0.254,-0.456 (inactive),-1.55,-1.6,-1.77,-1.04,-1.64,-0.539,-1.59,-0.772,-2.07,-0.4,0.262,-0.252,-0.262,0.328,-0.618,1.1
CC(C)C(=C=CC[C@H](O)c1ccc(CO)o1)CCO,0.458,-0.288,-0.471,0.241 (inactive),0.494,0.621,-0.115,0.402,0.0097,0.411,1.21,-1.12,-0.0171,-0.26,-0.649,-0.15,-0.0793,-0.0827,0.843,0.963
NCCCCCCNC(=O)[C@H]1C[C@H]2C(=O)N[C@@H](Cc3ccccc3)C(=O)N2[C@H]1c1cccc(OCCO)c1,0.809,0.682,0.713,-0.895 (inactive),0.324,0.0638,0.13,0.362,-0.0608,0.101,0.694,0.794,0.146,2.14,0.857,-0.0718,0.356,0.0574,1.6,0.576
COC(=O)C(CC#Cc1ccc2c(c1)[C@]1(C(=O)N2)[C@H](c2ccccc2OCCO)N2[C@H](c3ccccc3)[C@H](c3ccccc3)OC(=O)[C@H]2[C@@H]1C(N)=O)C(=O)OC,1.54,1.45,0.862,-3.57 (inactive),0.376,1,0.241,0.412,-0.221,0.693,0.599,-2.95,-0.0862,1.33,0.116,0.349,0.679,2.29,1.21,2.45
O=C1C2C=CC(C(O)c3ccc(-c4ccccc4)s3)N(Nc3ccccc3)C2C(=O)N1c1ccccc1 (stereo not given),1.5,0.753,0.953,1.1 (inactive),0.722,0.808,-0.0664,1.03,-0.632,0.845,1.47,-0.978,-0.44,1.45,0.133,0.105,0.634,1.38,0.537,1.46
C=CC[C@]12N=C(c3ccc(OCCCO)cc3)O[C@H]1c1ccccc1N(CCS(=O)(=O)c1ccccc1)C2=O,1.43,0.419,0.777,-2.04 (inactive),0.374,1.3,0.595,1.11,0.694,1.26,1.41,-2.26,0.559,1.17,0.289,0.0775,0.54,-0.484,0.863,1.02
C=CCNC(=O)[C@H]1[C@@H]2C(=O)O[C@@H](c3ccccc3)[C@@H](c3ccccc3)N2[C@@H](c2ccc(OCCO)cc2)[C@]12C(=O)Nc1ccc(C#CCC(C(=O)OC)C(=O)OC)cc12,1.25,0.313,0.655,0.279 (inactive),1.29,1.09,0.787,1.25,0.83,0.559,0.694,-2.22,1.37,0.832,0.478,0.0805,-0.254,-0.126,0.357,1.34
